According to PubChem BioAssay AID602429 (Sanford-Burnham Center for Chemical Genomics, 2012):
Among all 360,000 compounds or so, about 1,200 (0.33%) were called active. Shown is part of a subset that was picked to be rich in actives. Unmarked numbers belong to inactive results. Rule as the data show it: active = inhibition above about 37%; inactive = the rest.

molecular target: Small ubiquitin-related modifier 1 (Homo sapiens) (UniProt P63165); assay: modulators of SUMO1 protein-protein interactions, primary screen, biochemical, uHTS (AID 602429); details: SUMO1 binding to a labelled peptide, TR-FRET, 1 h; at 20 µM; active compounds read high
Sequence (P63165 whole entry, looked up): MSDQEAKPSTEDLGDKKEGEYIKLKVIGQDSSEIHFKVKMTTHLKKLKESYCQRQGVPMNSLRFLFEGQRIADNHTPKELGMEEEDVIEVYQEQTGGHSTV

Question: Which inhibition does the source give for `COc1cccc(N2C(=O)NC(=O)/C(=C\c3ccc([N+](=O)[O-])s3)C2=O)c1` here?
Answer: 38.1% (active)

Question: `COC(=O)C1=C(c2cc3ccccc3s2)C[C@@H]2CC[C@H]1N2C(=O)NCc1cccc2ccccc12` was tested. Which inhibition did it give?
Answer: 5.43%

Question: `CCCn1c(C(=O)c2ccccc2OC)nc2ccccc21` was tested. Which inhibition did it give?
Answer: -1.49%

Question: How did the inhibition turn out when `C=C(C)C1(CCCC)C(=O)NC(=S)NC1=O` was run?
Answer: 6.06%

Question: For `CCCCCn1c(=O)c(C(=O)Nc2c(C)n(C)n(-c3ccccc3)c2=O)c(O)c2ccccc21`, which inhibition is on record?
Answer: 4.99%

Question: With `COc1ccc(N2C(=O)/C(=C/c3ccco3)C(=O)NC2=S)cc1` as the compound, how does the inhibition read?
Answer: 88.7% (active)

Question: With `C[C@H]1CN([C@@H](C)CO)C(=O)CCCn2nncc2CO[C@H]1CN(C)C(=O)Oc1cccc2ccccc12` as the compound, how does the inhibition read?
Answer: 0.0734%

Question: With `CC(=O)N(C1=NCCCS1)c1ccccc1F` as the compound, how does the inhibition read?
Answer: -2.29%

Question: With `Cc1nn(Cc2ccccc2Cl)c(Cl)c1C(=O)OC(C(=O)NC(N)=O)C(C)C` (stereo not given) as the compound, how does the inhibition read?
Answer: -1.52%

Question: For `O=C1NC(=O)C(CCOc2ccccc2)(CCc2ccccc2)C(=O)N1`, which inhibition is on record?
Answer: -4.22%
